According to the supplement of paper PMC11732987, “Enantioselective OTUD7B fragment discovery through chemoproteomics screening and high-throughput optimisation” (Communications Chemistry, 2025):

Tests used:
Assay in all cases: log2 ratio of Biotin-Ahx-Ub-VS probe labelling (fragment/DMSO); higher = less target engagement (more negative = stronger competition), active = hit call of the paper (q ≤ 0.05, log2 ratio ≤ -1)
Conditions in all cases: compound concentration: 200 uM; treatment time: 3 h
USP42 = biological target: T1, USP42 (UniProt Q9H9J4)
T1 sequence (whole entry): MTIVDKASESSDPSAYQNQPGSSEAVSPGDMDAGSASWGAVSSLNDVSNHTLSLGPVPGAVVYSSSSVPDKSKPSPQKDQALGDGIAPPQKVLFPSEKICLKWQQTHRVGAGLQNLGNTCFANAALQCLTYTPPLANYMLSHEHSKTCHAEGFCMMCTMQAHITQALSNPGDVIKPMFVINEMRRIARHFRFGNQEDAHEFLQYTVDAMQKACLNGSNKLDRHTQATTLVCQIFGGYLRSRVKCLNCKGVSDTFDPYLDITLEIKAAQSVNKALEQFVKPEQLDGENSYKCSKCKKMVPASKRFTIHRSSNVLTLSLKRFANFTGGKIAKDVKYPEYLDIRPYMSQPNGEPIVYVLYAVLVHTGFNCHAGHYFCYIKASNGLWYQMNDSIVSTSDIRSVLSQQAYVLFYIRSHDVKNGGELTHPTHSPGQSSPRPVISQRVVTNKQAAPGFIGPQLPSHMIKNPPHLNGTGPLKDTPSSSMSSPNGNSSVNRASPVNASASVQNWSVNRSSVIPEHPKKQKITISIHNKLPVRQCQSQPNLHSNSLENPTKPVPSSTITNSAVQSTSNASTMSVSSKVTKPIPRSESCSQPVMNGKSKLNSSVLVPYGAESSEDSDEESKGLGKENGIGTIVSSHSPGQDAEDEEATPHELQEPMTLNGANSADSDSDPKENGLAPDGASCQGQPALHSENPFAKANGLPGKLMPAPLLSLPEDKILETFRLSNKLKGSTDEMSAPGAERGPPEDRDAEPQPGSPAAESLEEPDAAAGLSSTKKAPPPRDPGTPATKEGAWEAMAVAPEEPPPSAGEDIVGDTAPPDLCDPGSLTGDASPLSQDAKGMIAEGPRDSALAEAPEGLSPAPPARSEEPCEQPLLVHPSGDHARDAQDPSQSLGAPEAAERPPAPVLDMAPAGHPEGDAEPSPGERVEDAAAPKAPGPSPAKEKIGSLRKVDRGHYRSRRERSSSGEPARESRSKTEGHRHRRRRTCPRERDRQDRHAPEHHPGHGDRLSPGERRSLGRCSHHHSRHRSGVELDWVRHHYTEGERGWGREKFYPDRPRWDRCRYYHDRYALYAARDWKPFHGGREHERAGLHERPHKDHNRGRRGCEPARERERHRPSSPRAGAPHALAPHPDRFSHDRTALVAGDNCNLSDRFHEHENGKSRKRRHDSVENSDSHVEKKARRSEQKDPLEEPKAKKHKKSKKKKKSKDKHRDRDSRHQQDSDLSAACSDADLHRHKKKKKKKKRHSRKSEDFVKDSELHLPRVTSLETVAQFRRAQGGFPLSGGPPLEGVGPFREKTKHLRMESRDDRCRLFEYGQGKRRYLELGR
How it was run: (§1)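 Labelling with Biotin-Ahx-Ub-VS (0.5 µM final, 1 h) followed a 3 h triplicate treatment of HEK293T lysate (495 µg per sample, Tris/CHAPS/IGEPAL buffer with protease inhibitors) with fragment at 200 µM or vehicle. Labelled DUBs were NeutrAvidin-enriched, digested with LysC and trypsin, and run by diaPASEF LC-MS/MS. The values, average log2 fragment/vehicle ratios by unpaired t-test, come from global-median-normalised Spectronaut label-free quantities. Proteins with ≥2 unique peptides were used.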

USP46 = USP46 (UniProt P62068)
How it was run: as §1

USP47 = biological target: T2, USP47 (UniProt Q96K76)
T2 sequence (whole entry): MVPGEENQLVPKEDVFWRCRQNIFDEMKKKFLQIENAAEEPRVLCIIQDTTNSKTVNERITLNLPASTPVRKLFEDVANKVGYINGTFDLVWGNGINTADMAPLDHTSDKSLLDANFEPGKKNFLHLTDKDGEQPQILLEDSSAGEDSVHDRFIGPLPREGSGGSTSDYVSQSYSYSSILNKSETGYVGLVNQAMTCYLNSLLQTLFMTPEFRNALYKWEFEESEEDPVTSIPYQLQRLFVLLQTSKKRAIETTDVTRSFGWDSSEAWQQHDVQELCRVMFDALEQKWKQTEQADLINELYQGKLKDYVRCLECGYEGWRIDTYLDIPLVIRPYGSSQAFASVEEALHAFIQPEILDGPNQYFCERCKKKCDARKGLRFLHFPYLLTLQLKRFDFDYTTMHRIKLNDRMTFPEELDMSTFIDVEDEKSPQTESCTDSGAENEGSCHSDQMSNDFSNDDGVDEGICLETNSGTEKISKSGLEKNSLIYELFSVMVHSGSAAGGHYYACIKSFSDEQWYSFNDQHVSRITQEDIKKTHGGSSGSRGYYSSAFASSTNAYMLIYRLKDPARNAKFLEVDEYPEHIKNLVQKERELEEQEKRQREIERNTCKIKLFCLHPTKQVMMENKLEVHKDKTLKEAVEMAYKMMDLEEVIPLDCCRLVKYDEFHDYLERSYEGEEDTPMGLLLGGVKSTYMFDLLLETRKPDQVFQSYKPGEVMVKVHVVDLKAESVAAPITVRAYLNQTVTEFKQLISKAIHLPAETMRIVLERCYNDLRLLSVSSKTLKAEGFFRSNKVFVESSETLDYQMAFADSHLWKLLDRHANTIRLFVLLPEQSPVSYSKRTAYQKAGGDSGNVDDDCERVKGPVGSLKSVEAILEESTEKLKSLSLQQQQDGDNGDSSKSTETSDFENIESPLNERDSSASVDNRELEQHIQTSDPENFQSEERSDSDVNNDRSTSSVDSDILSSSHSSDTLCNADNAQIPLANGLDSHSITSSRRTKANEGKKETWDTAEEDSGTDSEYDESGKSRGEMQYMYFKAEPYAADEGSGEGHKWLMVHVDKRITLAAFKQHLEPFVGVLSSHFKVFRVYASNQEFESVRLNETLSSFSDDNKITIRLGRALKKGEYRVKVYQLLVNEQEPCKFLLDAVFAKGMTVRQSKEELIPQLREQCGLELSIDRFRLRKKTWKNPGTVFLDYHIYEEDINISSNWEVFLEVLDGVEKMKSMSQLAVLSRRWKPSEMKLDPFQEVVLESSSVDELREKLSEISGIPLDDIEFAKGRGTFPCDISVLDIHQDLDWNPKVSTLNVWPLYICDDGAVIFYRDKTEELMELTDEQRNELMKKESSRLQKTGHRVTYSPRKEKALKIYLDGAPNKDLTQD
How it was run: as §1

USP48 = biological target: T3, USP48 (UniProt Q86UV5)
T3 sequence (whole entry): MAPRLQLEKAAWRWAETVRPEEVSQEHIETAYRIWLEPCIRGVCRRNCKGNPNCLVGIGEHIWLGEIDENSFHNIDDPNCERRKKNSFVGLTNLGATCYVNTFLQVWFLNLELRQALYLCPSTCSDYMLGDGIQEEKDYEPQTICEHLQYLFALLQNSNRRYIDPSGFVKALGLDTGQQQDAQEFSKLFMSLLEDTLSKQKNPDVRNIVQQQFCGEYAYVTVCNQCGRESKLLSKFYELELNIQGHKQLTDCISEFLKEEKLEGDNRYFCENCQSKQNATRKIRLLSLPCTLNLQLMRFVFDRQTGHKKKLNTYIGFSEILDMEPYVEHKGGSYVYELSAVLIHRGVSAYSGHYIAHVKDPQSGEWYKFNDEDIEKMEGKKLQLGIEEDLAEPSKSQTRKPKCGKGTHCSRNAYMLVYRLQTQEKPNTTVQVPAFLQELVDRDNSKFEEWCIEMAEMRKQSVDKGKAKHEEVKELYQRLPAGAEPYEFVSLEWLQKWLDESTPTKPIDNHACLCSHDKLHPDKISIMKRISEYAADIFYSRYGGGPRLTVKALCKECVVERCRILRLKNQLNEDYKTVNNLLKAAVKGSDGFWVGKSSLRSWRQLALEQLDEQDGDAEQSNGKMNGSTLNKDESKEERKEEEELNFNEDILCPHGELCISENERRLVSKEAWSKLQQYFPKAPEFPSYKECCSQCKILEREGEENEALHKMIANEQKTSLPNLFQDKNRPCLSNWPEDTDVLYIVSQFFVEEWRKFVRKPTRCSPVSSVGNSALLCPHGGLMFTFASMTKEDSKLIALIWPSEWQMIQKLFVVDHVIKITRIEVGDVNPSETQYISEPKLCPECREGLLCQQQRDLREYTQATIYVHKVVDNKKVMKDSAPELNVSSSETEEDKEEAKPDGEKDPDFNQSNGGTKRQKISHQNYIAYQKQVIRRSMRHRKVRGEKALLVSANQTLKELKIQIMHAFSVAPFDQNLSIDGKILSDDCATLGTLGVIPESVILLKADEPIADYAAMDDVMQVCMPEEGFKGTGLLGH
How it was run: as §1

USP5 = biological target: T4, USP5 (UniProt P45974)
T4 sequence (whole entry): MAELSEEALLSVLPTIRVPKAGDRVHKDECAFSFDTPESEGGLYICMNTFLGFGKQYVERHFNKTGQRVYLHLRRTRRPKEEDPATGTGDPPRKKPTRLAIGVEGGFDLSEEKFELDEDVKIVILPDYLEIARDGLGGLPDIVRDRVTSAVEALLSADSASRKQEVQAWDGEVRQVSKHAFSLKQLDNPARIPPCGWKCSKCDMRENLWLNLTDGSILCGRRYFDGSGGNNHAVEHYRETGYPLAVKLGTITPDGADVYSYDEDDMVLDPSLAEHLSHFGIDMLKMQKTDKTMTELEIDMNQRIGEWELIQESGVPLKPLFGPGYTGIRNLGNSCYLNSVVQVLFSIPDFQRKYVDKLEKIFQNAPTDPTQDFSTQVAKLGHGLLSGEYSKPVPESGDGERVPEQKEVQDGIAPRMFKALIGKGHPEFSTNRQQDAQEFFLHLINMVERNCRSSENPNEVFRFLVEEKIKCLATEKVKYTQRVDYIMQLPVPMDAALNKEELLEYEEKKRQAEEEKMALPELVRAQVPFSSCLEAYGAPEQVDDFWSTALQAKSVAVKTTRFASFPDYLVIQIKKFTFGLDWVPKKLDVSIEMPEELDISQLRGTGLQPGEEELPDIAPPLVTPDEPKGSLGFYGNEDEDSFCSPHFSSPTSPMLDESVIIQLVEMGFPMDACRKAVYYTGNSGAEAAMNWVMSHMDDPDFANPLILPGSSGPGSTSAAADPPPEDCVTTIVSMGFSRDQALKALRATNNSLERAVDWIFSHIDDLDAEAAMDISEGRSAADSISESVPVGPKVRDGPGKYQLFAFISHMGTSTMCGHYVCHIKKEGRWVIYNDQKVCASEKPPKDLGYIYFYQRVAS
How it was run: as §1

USP54 = USP54 (UniProt Q70EL1)
How it was run: as §1

USP7 = USP7 (UniProt Q93009)
How it was run: as §1

USP8 = biological target: T5, USP8 (UniProt P40818)
T5 sequence (whole entry): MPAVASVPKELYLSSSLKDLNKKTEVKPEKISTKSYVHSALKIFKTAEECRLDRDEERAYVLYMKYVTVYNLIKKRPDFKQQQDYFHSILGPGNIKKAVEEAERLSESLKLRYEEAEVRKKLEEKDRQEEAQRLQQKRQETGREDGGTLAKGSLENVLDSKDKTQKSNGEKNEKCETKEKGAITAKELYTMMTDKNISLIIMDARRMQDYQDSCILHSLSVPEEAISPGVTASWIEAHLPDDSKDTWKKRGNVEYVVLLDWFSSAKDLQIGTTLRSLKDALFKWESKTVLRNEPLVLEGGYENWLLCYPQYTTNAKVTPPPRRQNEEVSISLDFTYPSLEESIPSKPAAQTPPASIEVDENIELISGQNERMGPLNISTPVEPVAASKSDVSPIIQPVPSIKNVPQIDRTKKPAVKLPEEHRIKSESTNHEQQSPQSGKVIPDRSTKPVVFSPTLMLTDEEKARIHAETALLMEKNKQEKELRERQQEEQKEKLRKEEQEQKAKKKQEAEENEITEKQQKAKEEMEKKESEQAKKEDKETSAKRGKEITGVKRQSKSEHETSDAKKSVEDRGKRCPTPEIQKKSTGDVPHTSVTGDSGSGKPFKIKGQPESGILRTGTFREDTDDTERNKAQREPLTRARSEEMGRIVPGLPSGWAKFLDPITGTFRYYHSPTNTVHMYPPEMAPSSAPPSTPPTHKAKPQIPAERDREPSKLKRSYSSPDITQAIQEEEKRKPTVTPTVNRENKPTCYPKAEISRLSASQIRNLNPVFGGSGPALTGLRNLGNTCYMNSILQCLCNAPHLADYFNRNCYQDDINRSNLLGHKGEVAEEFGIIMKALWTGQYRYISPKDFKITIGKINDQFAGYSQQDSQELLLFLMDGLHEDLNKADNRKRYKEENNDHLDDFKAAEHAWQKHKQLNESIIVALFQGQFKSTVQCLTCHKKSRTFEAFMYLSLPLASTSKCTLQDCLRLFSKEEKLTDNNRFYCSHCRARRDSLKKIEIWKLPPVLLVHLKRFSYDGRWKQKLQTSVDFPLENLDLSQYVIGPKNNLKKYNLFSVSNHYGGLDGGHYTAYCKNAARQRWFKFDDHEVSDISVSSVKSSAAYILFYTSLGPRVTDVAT
How it was run: as §1

USP9X = USP9X (UniProt Q93008)
How it was run: as §1

UniProt O00487 = biological target: UniProt O00487
How it was run: as §1

Measured: log2 ratio of Biotin-Ahx-Ub-VS probe labelling

Chain of USP46 (P62068 whole entry): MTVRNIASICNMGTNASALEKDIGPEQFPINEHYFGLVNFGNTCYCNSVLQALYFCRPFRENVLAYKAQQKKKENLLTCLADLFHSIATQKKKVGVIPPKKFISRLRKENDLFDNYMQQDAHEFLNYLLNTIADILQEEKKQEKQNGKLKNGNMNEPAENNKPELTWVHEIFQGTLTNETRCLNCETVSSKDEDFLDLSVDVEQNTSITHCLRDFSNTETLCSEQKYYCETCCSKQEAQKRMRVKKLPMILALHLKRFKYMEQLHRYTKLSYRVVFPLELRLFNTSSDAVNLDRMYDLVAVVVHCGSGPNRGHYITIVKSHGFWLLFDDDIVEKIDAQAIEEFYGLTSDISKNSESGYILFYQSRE
Chain of UniProt O00487 (O00487 whole entry): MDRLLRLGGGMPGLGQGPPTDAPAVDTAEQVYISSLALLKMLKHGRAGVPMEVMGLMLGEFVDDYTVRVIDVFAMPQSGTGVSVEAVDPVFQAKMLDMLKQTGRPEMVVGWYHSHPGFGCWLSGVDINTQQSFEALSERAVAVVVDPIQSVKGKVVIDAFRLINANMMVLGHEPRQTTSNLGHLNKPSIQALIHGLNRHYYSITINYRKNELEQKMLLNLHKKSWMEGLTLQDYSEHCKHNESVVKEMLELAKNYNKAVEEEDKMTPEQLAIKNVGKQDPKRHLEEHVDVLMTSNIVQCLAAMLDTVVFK
Chain of USP9X (Q93008 whole entry): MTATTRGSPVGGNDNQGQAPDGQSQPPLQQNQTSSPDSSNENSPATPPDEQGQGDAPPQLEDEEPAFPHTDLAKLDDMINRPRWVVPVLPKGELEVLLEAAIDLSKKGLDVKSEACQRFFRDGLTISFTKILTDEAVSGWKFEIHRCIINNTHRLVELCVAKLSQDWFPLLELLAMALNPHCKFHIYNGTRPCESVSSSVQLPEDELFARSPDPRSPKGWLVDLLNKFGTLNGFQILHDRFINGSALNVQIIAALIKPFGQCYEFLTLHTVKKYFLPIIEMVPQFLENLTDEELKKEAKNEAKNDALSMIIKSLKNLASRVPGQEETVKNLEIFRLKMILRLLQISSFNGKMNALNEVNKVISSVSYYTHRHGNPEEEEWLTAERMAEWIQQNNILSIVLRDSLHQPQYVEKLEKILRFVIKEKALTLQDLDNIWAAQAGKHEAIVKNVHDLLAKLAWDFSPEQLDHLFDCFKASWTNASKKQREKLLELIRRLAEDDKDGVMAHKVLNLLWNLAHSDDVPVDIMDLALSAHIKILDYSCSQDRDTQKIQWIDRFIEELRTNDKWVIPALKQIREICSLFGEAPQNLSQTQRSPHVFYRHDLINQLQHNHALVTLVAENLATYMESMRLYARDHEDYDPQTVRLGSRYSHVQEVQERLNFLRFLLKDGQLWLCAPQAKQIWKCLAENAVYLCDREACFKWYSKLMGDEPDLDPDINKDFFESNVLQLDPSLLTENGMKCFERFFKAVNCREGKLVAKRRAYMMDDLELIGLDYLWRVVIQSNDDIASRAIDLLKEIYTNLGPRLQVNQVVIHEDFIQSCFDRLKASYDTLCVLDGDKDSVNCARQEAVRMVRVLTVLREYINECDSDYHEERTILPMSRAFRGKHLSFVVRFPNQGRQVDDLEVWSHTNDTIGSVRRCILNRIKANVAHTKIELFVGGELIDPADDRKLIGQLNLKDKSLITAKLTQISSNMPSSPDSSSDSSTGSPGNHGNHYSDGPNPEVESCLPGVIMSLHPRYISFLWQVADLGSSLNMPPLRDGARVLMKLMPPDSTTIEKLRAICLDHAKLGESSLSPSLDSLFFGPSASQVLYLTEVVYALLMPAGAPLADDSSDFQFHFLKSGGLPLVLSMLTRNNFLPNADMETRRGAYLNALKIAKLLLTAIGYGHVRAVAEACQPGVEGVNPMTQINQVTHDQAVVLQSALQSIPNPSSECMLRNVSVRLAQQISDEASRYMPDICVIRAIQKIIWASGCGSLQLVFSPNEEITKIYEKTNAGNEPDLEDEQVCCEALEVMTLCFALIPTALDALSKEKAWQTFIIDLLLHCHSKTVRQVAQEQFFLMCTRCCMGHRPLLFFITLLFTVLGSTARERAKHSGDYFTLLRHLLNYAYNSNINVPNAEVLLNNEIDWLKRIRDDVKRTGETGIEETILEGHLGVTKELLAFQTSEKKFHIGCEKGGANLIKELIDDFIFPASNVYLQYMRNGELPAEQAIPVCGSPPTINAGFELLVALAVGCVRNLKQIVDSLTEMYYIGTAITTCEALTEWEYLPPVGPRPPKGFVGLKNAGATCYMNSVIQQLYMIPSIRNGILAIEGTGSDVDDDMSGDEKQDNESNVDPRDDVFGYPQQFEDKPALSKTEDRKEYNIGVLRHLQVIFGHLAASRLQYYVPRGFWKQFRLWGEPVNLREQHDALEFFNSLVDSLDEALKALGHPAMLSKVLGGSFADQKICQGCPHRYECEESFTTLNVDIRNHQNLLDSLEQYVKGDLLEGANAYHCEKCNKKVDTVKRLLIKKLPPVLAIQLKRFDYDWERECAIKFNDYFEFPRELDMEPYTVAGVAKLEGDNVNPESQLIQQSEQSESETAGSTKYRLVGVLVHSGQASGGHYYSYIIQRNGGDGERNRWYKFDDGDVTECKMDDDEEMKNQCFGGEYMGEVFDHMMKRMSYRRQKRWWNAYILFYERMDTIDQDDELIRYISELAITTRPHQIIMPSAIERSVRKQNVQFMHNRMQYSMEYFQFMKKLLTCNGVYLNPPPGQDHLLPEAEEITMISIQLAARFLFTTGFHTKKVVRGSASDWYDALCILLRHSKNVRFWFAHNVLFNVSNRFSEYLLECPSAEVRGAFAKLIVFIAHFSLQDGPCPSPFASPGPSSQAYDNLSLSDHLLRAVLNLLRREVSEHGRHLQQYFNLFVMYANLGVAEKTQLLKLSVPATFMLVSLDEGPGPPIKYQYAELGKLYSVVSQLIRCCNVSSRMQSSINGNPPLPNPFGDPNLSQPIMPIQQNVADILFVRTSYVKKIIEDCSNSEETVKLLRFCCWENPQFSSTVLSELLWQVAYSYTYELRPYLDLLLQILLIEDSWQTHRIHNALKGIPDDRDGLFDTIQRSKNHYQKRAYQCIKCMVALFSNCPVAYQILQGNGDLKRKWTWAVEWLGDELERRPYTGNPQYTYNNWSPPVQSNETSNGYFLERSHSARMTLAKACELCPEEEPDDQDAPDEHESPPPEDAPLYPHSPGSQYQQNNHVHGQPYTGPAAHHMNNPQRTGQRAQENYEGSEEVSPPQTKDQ
Chain of USP7 (Q93009 whole entry, looked up): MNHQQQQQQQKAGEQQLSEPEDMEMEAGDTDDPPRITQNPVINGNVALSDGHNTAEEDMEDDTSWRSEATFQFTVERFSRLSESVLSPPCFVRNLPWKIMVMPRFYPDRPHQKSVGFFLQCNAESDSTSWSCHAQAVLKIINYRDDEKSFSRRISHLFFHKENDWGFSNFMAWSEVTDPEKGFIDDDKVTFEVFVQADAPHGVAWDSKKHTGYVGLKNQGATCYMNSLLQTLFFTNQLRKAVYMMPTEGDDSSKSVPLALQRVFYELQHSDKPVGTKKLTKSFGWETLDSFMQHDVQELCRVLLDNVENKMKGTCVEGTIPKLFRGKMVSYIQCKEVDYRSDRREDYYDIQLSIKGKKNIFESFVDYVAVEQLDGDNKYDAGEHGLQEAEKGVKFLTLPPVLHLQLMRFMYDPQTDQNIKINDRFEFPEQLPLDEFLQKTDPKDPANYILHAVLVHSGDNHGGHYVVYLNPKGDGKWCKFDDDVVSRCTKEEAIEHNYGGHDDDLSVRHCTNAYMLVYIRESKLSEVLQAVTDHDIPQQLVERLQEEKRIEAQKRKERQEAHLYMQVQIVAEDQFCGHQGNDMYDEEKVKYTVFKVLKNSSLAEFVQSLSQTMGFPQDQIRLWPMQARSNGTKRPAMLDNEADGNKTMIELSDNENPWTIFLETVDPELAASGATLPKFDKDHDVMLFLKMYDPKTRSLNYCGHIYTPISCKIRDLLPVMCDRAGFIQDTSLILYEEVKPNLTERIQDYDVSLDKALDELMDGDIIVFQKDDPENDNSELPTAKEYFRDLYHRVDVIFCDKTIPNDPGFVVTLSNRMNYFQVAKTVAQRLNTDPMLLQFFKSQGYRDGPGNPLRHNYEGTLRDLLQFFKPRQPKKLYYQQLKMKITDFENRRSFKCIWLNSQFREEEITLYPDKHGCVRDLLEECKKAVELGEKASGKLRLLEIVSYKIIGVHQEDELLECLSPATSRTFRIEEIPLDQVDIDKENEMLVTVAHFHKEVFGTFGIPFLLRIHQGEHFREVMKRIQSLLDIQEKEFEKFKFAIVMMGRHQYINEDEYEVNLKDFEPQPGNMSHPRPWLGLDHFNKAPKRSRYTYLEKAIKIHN

O=C(CCl)N1CCOCC1C1CC1 (stereo not given)
inactive: USP42 -0.112 | USP46 0.00778 | USP47 -0.0311 | USP48 0.0155 | USP5 0.147 | USP54 0.967 | USP7 -0.145 | USP8 -0.168 | USP9X -0.18 | UniProt O00487 -0.226
